Drawing on PubChem BioAssay (EPA / NIEHS), this text covers outcome and AC50 for 32 compounds.

Records with an inconclusive call do not appear. Calls of active or inactive are those of the source. The calls were made as follows: active = hit-call score of the fitted dose curve at least 0.9, where 1 is the maximum; inconclusive = response in the unintended direction; inactive = score below 0.9.

Read-out in this assay: sulfotransferase (SULT2A), SULT2A1 (gene 6822)
Put plainly: CLD_SULT2A_24hr: CellzDirect (CLD) Gene Expression Assay for sulfotransferase (SULT2A) at 24 hours (AID 2283694).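 As to AC50: potency for increased SULT2A1 mRNA level as induction over DMSO baseline.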 The protocol: CLD_24hr is a cell-based, multiplexed-readout assay that uses hepatocyte, a human liver primary cell, with measurements taken at 24 hours after chemical dosing in a 96-well plate.CLD_SULT2A_24hr is one of 16 assay component(s) measured or calculated from the CLD_24hr assay. It is designed to make measurements of mRNA induction, a form of inducible reporter, as detected with chemiluminescence signals by Quantitative Nuclease Protection Assay (qNPA) technology.Data from the assay component CLD_SULT2A_24hr was analyzed at the endpoint, CLD_SULT2A_24hr, in the positive analysis fitting direction relative to DMSO as the negative control and baseline of activity. Using a type of inducible reporter, gain-of-signal activity can be used to understand changes in the reporter gene as they relate to the gene SULT2A1. Furthermore, this assay endpoint can be referred to as a primary readout. To generalize the intended target to other relatable targets, this assay endpoint is annotated to the transferase intended target family, where subfamily is sulfotransferase.
Human hepatocyte cultures were treated daily for two consecutive days with fresh dosing solutions containing appropriate concentrations of the 320 ToxCast chemicals (chemical identities were blinded to CellzDirect and other ToxCast collaborators), vehicle control (0.2% DMSO), and positive control inducers as summarized in Table 1. Due to the large number of treatment groups and chemicals examined, the ToxCast chemicals were divided into two groups (spanning two independent cultures of hepatocytes from separate donor preparations (Hu778: ToxCast plates 1 and 2; Hu776: ToxCast plates 3 and 4). Each preparation of human hepatocyte cultures was treated with respective vehicle control, medium only control, set of six positive controls/reference chemicals for the five hepatic receptor pathways, and a subset of eight of the ToxCast chemicals (indoxacarb, pyrithiobac-sodium, norflurazon, cyhalofop-butyl, methomyl, thiram, acetochlor, and propiconazole). These replicate data, coupled with internal replicates designed within the blinded ToxCast chemical library, provided additional data to evaluate interindividual differences between hepatocyte preparations and their potential impact on chemical profiles.Cell morphology and integrity were evaluated using phase-contrast microscopy as an indicator of hepatocyte cell health (Tyson & Green, 1987). Cultures for each treatment group (i.e., media, vehicle [0.2% DMSO], positive control inducers [multiple concentrations], and the ToxCast chemicals [multiple concentrations]) were observed and cell morphology was assessed relative to vehicle control cultures at each harvest time point (0, 6, 24, or 48 h). […] Images were evaluated at the conclusion of the study to assess changes in cell integrity and account for the effects of chemical exposure on uncharacteristic changes in concentration-dependent gene expression profiles. The results from these determinations of apparent cytotoxicity were annotated (yes/no) alongside the corresponding qNPA data for reference.At the conclusion of each treatment period, hepatocyte cultures (96-well) were washed with 1 volume of HBSS, lysed by addition of 25 ul ArrayPlate lysis buffer (HTG, Tucson, AZ), and 70 ul/well of Denaturation Oil, denatured by incubation at 95C for 10 min, and frozen at approximately -70C until analysis by nuclease protection assay (qNPA) (Roberts et al., 2007). For qNPA analysis, cell lysates were thawed at 50C for approximately 30 min, qNPA probes were added, and samples were incubated at 95C for 10 min to begin the detection process by denaturing the target RNA, dissociating the duplexes and secondary structure hybridization. At the conclusion of the hybridization period, S1 nuclease reagent was added to each sample to digest all nonprotected nucleotides at 50C for 60-90 min. […]
For `CCc1ccc(C(=O)NN(C(=O)c2cc(C)cc(C)c2)C(C)(C)C)cc1`, the compound was called inactive.
The same measure, in the same setting: with `CCS(=O)(=O)c1cccnc1S(=O)(=O)NC(=O)Nc1nc(OC)cc(OC)n1` the entry was “inactive”; with `COP(=O)(OC)OC=C(Cl)Cl`, “inactive”.
Still for that read-out and setting: with `CC(C)(C)C(O)/C(=C\c1ccc(Cl)cc1Cl)n1cncn1` (configuration not stated) the entry was “inactive”; with `O=C(O)C(F)(F)C(F)(F)C(F)(F)C(F)(F)C(F)(F)C(F)(F)C(F)(F)F`, “inactive”.
Same read-out and setting: with `CCOCN(C(=O)CCl)c1c(C)cccc1CC` the entry was “inactive”.
With `CCCN(CCC)c1c([N+](=O)[O-])cc(C(F)(F)F)cc1[N+](=O)[O-]`, the outcome was inactive.
Still for that read-out and setting: with `O=C(O)CCCOc1ccc(Cl)cc1Cl` the entry was “inactive”.
On the same count and under the same terms, with `CC(C)OC(=O)Nc1cccc(Cl)c1` the entry was “inactive”; with `Cc1cc(C)nc(NC(=O)NS(=O)(=O)c2ccccc2C(=O)OC2COC2)n1`, “inactive”.
In general, AC50 refers to the concentration at which the activity in the assay is half-maximal. Regarding `Clc1ccccc1-c1nnc(-c2ccccc2Cl)nn1`, the AC50 is 0.852 µM (active).
With `COc1nn(CSP(=S)(OC)OC)c(=O)s1`, the call was inactive.
The same measure, in the same setting: in the case of `CCOC1Oc2ccc(OS(C)(=O)=O)cc2C1(C)C` (configuration not stated) it was “inactive”.
With `CCC(C)Nc1c([N+](=O)[O-])cc(C(C)(C)C)cc1[N+](=O)[O-]` (configuration not stated), the outcome was inactive.
Turning to `CNC(=O)CSP(=S)(OC)OC`, the compound was classed as inactive.
For the compound `O=[N+]([O-])/N=C1\NCCN1Cc1ccc(Cl)nc1`, the result was inactive.
Take `N#CN`: the result was inactive.
As to `C#CCN1C(=O)COc2cc(F)c(N3C(=O)C4=C(CCCC4)C3=O)cc21`, the call was inactive.
Take `CC(C)N(C(=O)COc1nnc(C(F)(F)F)s1)c1ccc(F)cc1`: the outcome was inactive.
Still for that read-out and setting: with `O=C(NC(=O)c1c(F)cccc1F)Nc1ccc(OC(F)(F)C(F)OC(F)(F)F)c(Cl)c1` (configuration not stated) the entry was “inactive”; with `Oc1cc(Cl)ccc1Oc1ccc(Cl)cc1Cl`, “inactive”; with `COP(=S)(OC)Oc1ccc([N+](=O)[O-])cc1`, “inactive”.
On to `CC[C@H](C)[C@H]1O[C@]2(C=C[C@@H]1C)C[C@@H]1C[C@@H](C/C=C(\C)[C@@H](O[C@H]3C[C@H](OC)[C@@H](O[C@H]4C[C@H](OC)[C@@H](O)[C@H](C)O4)[C@H](C)O3)[C@@H](C)/C=C/C=C3\CO[C@@H]4[C@H](O)C(C)=C[C@@H](C(=O)O1)[C@]34O)O2` (tested in a mixture with another compound), for which the AC50 is 12.3 µM (active).
Take `COC(=O)c1ccccc1S(=O)(=O)NC(=O)Nc1nc(C)nc(OC)n1`: the outcome was inactive.
Same read-out and setting: in the case of `CCC(C)(NC(=O)c1cc(Cl)c(C)c(Cl)c1)C(=O)CCl` (configuration not stated) it was “inactive”; in that of `C[C@H]1[C@H](c2ccc(Cl)cc2)SC(=O)N1C(=O)NC1CCCCC1`, “inactive”; in that of `O=S(=O)(O)C(F)(F)C(F)(F)C(F)(F)C(F)(F)C(F)(F)C(F)(F)C(F)(F)C(F)(F)F`, “inactive”.
With `COc1cc(OC)nc(NC(=O)NS(=O)(=O)c2cc(NC=O)ccc2C(=O)N(C)C)n1`, the compound was called inactive.
On the same count and under the same terms, with `CC(C)(C)C(O)C(Oc1ccc(Cl)cc1)n1cncn1` (configuration not stated) the entry was “inactive”.
The same measure, in the same setting: with `ClC1C(Cl)C(Cl)C(Cl)C(Cl)C1Cl` (configuration not stated) the entry was “inactive”.
In the case of `COC(=O)c1ccccc1S(=O)(=O)NC(=O)N(C)c1nc(C)nc(OC)n1`, the compound was classed as inactive.
Regarding `CNC(=O)/C=C(\C)OP(=O)(OC)OC`, the result was inactive.
